# Compound activity deposited in PubChem by National Center for Advancing Translational Sciences (NCATS).
# Only some compounds are listed: those with a hit (about 2.8% of all), similar ones and a draw of the others.
# PI5P4K alpha inh: inhibitors of human PI5P4K alpha; P48426; PI5P4Kalpha enzyme, ADP-Glo luminescence, 60 min; stronger effect = lower value; 330,000 tested, 1.2% active; AID 652105; max response, %; active means max response of -50% or lower; inconclusive means between -30% and -50%; inactive means -30% or higher; further: value at the top dose of about 77 µM; on the % scale 0 is the no-effect control and ±100 the full control effect
#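 Enzyme plus substrate dispensed, test compounds pinned in, then ATP (5 microM final) added. After 60 min at RT, ADP-Glo reagent 1 for 45 min and reagent 2 for 30 min preceded luminescence imaging.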
# PI4K2A inh: PI4K2A (human) kinase inhibition; Q9BTU6; purified PI4K2A, ADP-Glo luminescence, 1 h; stronger effect = lower value; activity change, negative = inhibition, % at 76.9 µM; 420,000 tested, 0.13% active; AID 1346378; in the data active means activity change below about -50%; inconclusive means mostly about -30% to -49%;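 further: -100% = wells without enzyme as full effect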
#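 PI4K2A activity was measured by ADP-Glo luminescence: enzyme (4 ug/mL stock) and phosphatidylinositol (1.2 mM stock) in Tris pH 7.5/MgCl2/EGTA/Triton X-100 buffer were reacted with ATP (300 microM stock) for one hour at ambient temperature.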
# Pol kappa inh-1: DNA polymerase kappa (human) inhibition; Q9UBT6; purified Pol kappa, fluorescent DNA synthesis assay, 10 min; Potency, µM (titrated, usually from 107 µM), for inactives: at the top dose activity, negative = inhibition, most hits filed as inhibitors; 400,000 tested, 0.53% active; AID 588579; further: potency means the concentration at half of the fitted maximal effect; on the % scale 0 is the no-effect control and ±100 the full control effect
#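 Enzyme at 10 nM met test compounds for 15 min at room temperature. Substrate addition (50 nM final) began the reaction, which was monitored by fluorescence at 0 and 10 min.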
# Pol beta inh: DNA polymerase beta (human) inhibition; P06746; Potency, µM (titrated, usually from 114 µM), for the others: at the highest dose activity change, negative = inhibition, most hits filed as inhibitors; 340,000 tested, 1.3% active; AID 485314; Pol beta primer extension/strand displacement, fluorescence kinetic; further: potency means the concentration at half of the fitted maximal effect; on the % scale 0 is the no-effect control and ±100 the full control effect
#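 Kinetic readout of DNA synthesis with strand displacement by Pol beta. Compound and 10 nM enzyme sit 15 min at room temperature; 50 nM substrate starts the reaction, read immediately and at 10 min.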
# Pol eta inh-1: blocks human DNA polymerase eta activity; Q9Y253; recombinant Pol eta, fluorescent DNA replication assay; Potency, µM (top dose mostly 114 µM), for the others: at the highest dose activity change, negative = inhibition, most hits filed as inhibitors; 390,000 tested, 1.2% active; AID 588591; further: potency means the concentration at half of the fitted maximal effect; on the % scale 0 is the no-effect control and ±100 the full control effect
#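 Pol eta (10 nM) was preincubated with compounds for 15 min at room temperature, after which fluorescent replication substrate (50 nM final) was added to start the reaction. Fluorescence was read kinetically at 0 and 10 min.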
# Pol iota inh: DNA polymerase iota (human) inhibition | Pol iota fluorescent replication assay, 10 min | AID 588590 | Potency, µM (doses to about 115 µM), inactives show at the top dose activity, negative = inhibition, usual class: inhibitors | Q9UNA4 | 390,000 tested, 1% active; further: potency means the concentration at half of the fitted maximal effect
#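 Pol iota at 10 nM preincubated 15 min with compounds at room temperature; reaction started with fluorescent substrate, 50 nM final. Fluorescence read kinetically at 0 and 10 min; buffer-only wells as negative control.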
# PGK validate: blocks T. brucei phosphoglycerate kinase; 500 tested, 79% active; TbPGK coupled GAPDH assay, Kinase-Glo luminescence; shares compounds with Pol kappa inh-1; Potency, µM (series often up to 57.5 µM), without a hit: at the highest dose activity change, negative = inhibition, usual class: inhibitors; further: potency means the concentration at half of the fitted maximal effect; on the % scale 0 is the no-effect control and ±100 the full control effect; nearly all actives have a fitted effect of over 65% in size
# Target sequence (P07378 whole entry, looked up): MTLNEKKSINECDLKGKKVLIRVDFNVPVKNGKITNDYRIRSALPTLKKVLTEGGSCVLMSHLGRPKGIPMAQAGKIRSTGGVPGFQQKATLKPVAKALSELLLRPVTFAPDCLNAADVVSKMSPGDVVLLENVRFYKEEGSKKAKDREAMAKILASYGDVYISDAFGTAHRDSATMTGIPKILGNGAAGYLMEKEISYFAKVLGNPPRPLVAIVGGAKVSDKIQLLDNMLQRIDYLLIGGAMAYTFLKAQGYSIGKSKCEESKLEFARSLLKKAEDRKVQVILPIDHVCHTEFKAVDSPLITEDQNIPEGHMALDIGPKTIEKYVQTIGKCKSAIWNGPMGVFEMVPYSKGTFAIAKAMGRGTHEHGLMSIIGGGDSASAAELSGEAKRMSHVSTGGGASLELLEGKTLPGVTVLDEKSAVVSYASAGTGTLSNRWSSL
# POLI cherry-pick: Confirm cherry-picked inhibitors of human polymerase iota. AID 720496. Potency, µM, hits mostly inhibitors. 1,500 tested, 77% active. shares compounds with Pol kappa inh-1. Pol iota primer extension, TAMRA/BHQ fluorescence; further: potency means the concentration at half of the fitted maximal effect
# GALK confirm: galactokinase (human) inhibition, confirmation. shares compounds with Pol eta inh-1. purified GALK, Kinase-Glo ATP depletion luminescence. Potency, µM (top dose mostly 115 µM), for the others: top-dose activity, negative = inhibition, actives largely listed as inhibitors. 150 tested, 70% active. AID 2015
# GALK redox cs: generates H2O2 by redox cycling, flagging GALK artifacts; shares compounds with Pol eta inh-1; Phenol red-HRP H2O2 redox cycling, absorbance 600 nm; Potency, µM (top dose mostly 115 µM), for inactives: at the highest dose activity change, negative = H2O2 signal, hits mostly inhibitors; 150 tested, 40% active
# HEK293 viability: counter-screen for GALK inhibitors: HEK293 cell cytotoxicity; shares compounds with Pol eta inh-1; HEK-293 viability, ATP luminescence (CellTiter-Glo), 24/48 h; Potency, µM (doses to about 46.1 µM), without a hit: at the top dose activity change, negative = cytotoxicity, actives largely listed as inhibitors; 170 tested, 10% active; further: potency means the concentration at half of the fitted maximal effect; on the % scale 0 is the no-effect control and ±100 the full control effect
# Pol kappa inh-2: Pol kappa (human) inhibition, cherry-pick confirmation; purified Pol-kappa, fluorescent strand-displacement substrate; AID 720501; 920 tested, 76% active; Potency, µM, usual class: inhibitors; shares compounds with Pol eta inh-1; further: potency means the concentration at half of the fitted maximal effect
# Pol eta inh-2: Pol eta (human) inhibition, cherry-pick confirmation; Pol eta primer extension, TAMRA/BHQ fluorescence, 10 min; Potency, µM, actives largely listed as inhibitors; shares compounds with Pol eta inh-1; 2,600 tested, 64% active; further: potency means the concentration at half of the fitted maximal effect
# An asterisk follows results filed as active; u = inconclusive; x = no result shown; [ ] = remark or other dose. Unless noted, the call rests on the fitted dose curve; in most records, active means well fitted curve in the direction sought with a large enough effect; inconclusive means small, poorly fitted or top-dose-only effect, or another doubt; inactive means no such curve, though single readings can be large; an effect the other way counts as inactive or inconclusive.
SMILES,PI5P4K alpha inh,PI4K2A inh,Pol kappa inh-1,Pol beta inh,Pol eta inh-1,Pol iota inh,POLI cherry-pick,Pol eta inh-2,others
O=C(NCc1ccco1)c1cccc2c1C(=O)c1ccc(/C=C/c3ccccc3)cc1S2(=O)=O,-71.5*,-18.2,u,x,14.1µM*,25.1µM*,42.3*,37.9*,Pol kappa inh-2=18.9*
Cc1ccc2c(c1)cc(C(=O)NCc1ccccc1C)n2C,x,-1.5,-3.6%,0.8%,-19.1%,25.8%,x,x,
NC(=O)Cc1ccc(C(=O)CSc2nnc(-c3ccncc3)n2C2CC2)s1,-78.2*,u,79.4µM*,x,12.6µM*,14.1µM*,u,75.7*,
Cc1cccc(C(=O)Nc2scc(-c3ccc(Br)cc3)c2C(=O)O)c1,u,-6.5,-8.0%,x,-4.5%,80.3%,x,x,
CCC(C(=O)NCc1ccccc1)n1c(CSCCOc2ccccc2)nc2ccccc21 (stereo not drawn),3.5,-5.2,x,x,x,x,x,x,
Cn1cnnc1SCC(=O)Nc1sc2c(c1C(N)=O)CCC2,x,-26.7,u,14.1µM*,22.4µM*,u,67*,42.6*,
CC(C)CCN1C(=O)c2ccc(C(=O)Nc3ccc(O)cc3C(=O)O)cc2C1=O,-27.4,-0.5,-15.0%,37.3%,-10.8%,18.5%,x,x,
Cc1ccc(S(=O)(=O)Nc2ccccc2C(=O)Nc2nc(-c3ccc(F)cc3)cs2)cc1,-9.6,4.5,u,8.9%,89.1µM*,u,x,u,
NS(=O)(=O)c1ccc(N/N=C/c2ccc(O)c(O)c2O)c([N+](=O)[O-])c1,-75.4*,-19.4,10µM*,1.26µM*,2.51µM*,2.82µM*,16.8*,15.1*,
COC(=O)c1cc(O)cc(OC)c1Oc1cc(C)cc(O)c1C(=O)O,u,-14.9,11.2µM*,3.16µM*,3.55µM*,12.6µM*,13.4*,12*,PGK validate=1.03µM*
CC(=O)Nc1ccc(NC(=O)CSc2nc(N)c(NC(=O)c3ccccc3F)c(=O)[nH]2)cc1,u,-2.9,u,u,25.1µM*,39.8µM*,67*,u,Pol kappa inh-2=u
O=C(Cc1ccccc1)Nc1nnc(-c2cccnc2)s1,x,-3.9,x,x,x,x,x,x,
O=C(c1cnn2c1NC(=C1CC1)C=C2C(F)F)N1CCc2ccccc21,x,x,8.1%,x,x,22.8%,x,x,
CC(=O)Nc1sc2c(c1-c1nc3ccccc3s1)CCCN(C(C)C)C2,x,-6.1,x,x,x,x,53.2*,x,Pol kappa inh-2=11.9*
COc1cc(/C=N/NC(=O)c2ccc3c(c2)OCO3)ccc1O,3.5,-1.7,8.1%,u,-13.4%,-1.7%,x,x,
O=C(/C=C/c1ccco1)N1CCN(S(=O)(=O)c2ccccc2)CC1,u,-6.3,u,x,17.8µM*,50.1µM*,x,u,PGK validate=9.19µM*;Pol kappa inh-2=u
CCCSc1nc(C)c(-c2csc(C(C#N)=C3CCCC3)n2)cc1C#N,x,-7.4,u,-103.3%,44.7µM*,u,67*,33.8*,
Cc1cc(C(=O)NCc2ccc(C(=O)O)o2)c(C)o1,x,-9.1,31.6µM*,28.2µM*,3.98µM*,20µM*,26.7*,6.75*,PGK validate=u
C=CCN1C=C2C(=O)C(C)(OC(=O)CCC(=O)OC)C(=O)C=C2C=C1C1CC1 (stereo not drawn),-0.3,-9.9,-5.0%,-14.8%,-3.6%,85.1%,x,x,
Cc1ccc(NC(=O)Nc2nnc(SCC(=O)Nc3ccc(F)cc3F)s2)cc1,x,-2.9,-0.9%[60.1 µM],30.9%,14.0%,5.2%,x,x,
Cc1ccc(N(C)S(=O)(=O)c2ccc3[nH]c(=O)ccc3c2)cc1,x,0.4,2.4%,28.7%,4.4%,4.3%,x,x,
CC1(OC(=O)C2CCCC2)C(=O)C=C2C=C3CCCCN3C=C2C1=O (stereo not drawn),-3.3,-14.0,u,13.2%,u,u,x,x,
CCCc1nc2c(=O)n(C)c(=O)nc-2n(C)n1,-0.1,-61.3*,6.4%,u,0.891µM*,-97.1%,1.5*,2.69*,PGK validate=1.46µM*;GALK confirm=0.943µM*;GALK redox cs=0.668µM*;HEK293 viability=9.96µM*
O=C(O)c1ccccc1NS(=O)(=O)c1ccc(N/N=C/c2ccc(O)c(O)c2)c([N+](=O)[O-])c1,-95.8*,-12.1,31.6µM*,x,2.51µM*,7.94µM*,26.7*,30.1*,PGK validate=10.3µM*;Pol kappa inh-2=16.8*
N=C1/C(=C/c2ccc(-c3cccc(C(=O)O)c3)o2)C(=O)N=C2SC=C(c3ccccc3)N12,-83.1*,-5.7,7.08µM*,28.2µM*,3.16µM*,3.98µM*,18.9*,7.57*,PGK validate=36.6µM*
CCOC(=O)C1(C)CCCCCN1C(=O)c1ccc(OC)c(C(F)(F)F)c1 (stereo not drawn),-3.9,1.6,x,x,x,x,x,x,
CC1CC=CC2C1C(=O)N(Cc1ccccc1)C2c1cccc([N+](=O)[O-])c1 (stereo not drawn),x,x,-14.4%,x,x,-17.4%,x,x,
